Consider eight molecules from PubChem BioAssay (Tox21).

The structures appear in SMILES notation. A number with no mark means an inactive call. Results filed as inconclusive are left out. The source made the active and inactive calls. Unless noted, calls come from the whole dose curve; as a rule, active = well fitted curve in the direction sought with a large enough effect in the repeat runs; inconclusive = weak or mixed curves; inactive = no such curve, though single readings can be large; an effect the other way counts as inactive or inconclusive.

Assay [1] can be described thus: qHTS assay for small molecules that induce genotoxicity in human embryonic kidney cells expressing luciferase-tagged ATAD5 (AID 651632). Note: nearly all actives have a fitted effect of over 15% in size. In a few lines: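 Increased luciferase signal from ATAD5-tagged reporter cells indicates DNA-damage-driven ATAD5 induction. HEK293T cells are treated for 16 hr at 37C before detection with Amplite.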
Background: In qHTS, concentration-response curves come from the screen itself.

Assay [2] in a line: qHTS assay for small molecule agonists of the p53 signaling pathway - cell viability (AID 651633; calls by dose curve;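 note: p53RE-bla HCT reporter cells with a stable beta-lactamase p53 reporter; series mostly up to about 83 µM; nearly all actives have a fitted effect of over 30% in size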). Summed up: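 p53RE-bla cells, seeded at 4,000 per well and rested 5 h at 37 C/5% CO2, received compounds in DMSO for 16 h at 37 C. CellTiter-Glo was then added, and luminescence was read after 30 min at room temperature to gauge cytotoxicity.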
The nature of assay [3]: qHTS assay for small molecules that induce genotoxicity in human embryonic kidney cells expressing luciferase-tagged ATAD5 - cell viability (AID 651634; calls by dose curve; note: nearly all actives have a fitted effect of over 25% in size). Summed up:
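Cytotoxicity counterscreen in HEK293T cells bearing an ATAD5-luciferase reporter: live-cell protease activity measured by CellTiter-Fluor fluorescence after 15.5 hr compound exposure.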

The nature of assay [4]: qHTS assay to test for compound auto fluorescence at 590 nm (red) in HepG2 cells (AID 720674). Summed up: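 Intrinsic compound fluorescence in the red window (Ex/Em 540/590 nm) is measured in attached HepG2 cells exposed for 1 hr, DMSO vehicle as baseline, benchmarked to Rose Bengal sodium.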
A short description of assay [5]: qHTS assay to test for compound auto fluorescence at 535 nm (green) in HepG2 cells (AID 720675).
Assay [6] can be described thus: qHTS assay to test for compound auto fluorescence at 460 nm (blue) in HEK293 cells (AID 720678). Summed up: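 Cells were seeded and left to adhere for 4-5 hr at 37C. Compounds were then pin-transferred. After an overnight incubation at 37C under 5% CO2, intrinsic fluorescence at 405/460 nm was measured and referenced to triamterene.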
Assay [7] is described as follows: qHTS assay to test for compound auto fluorescence at 590 nm (red) in HEK293 cells (AID 720679). In a few lines: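 Each well held 2,000 HEK293 cells in medium containing 10% dialyzed FBS. Following 4-5 hr attachment at 37C, 23 nL test compound or DMSO was added; plates sat overnight, and red fluorescence (540/590nm) was recorded.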
Assay [8] can be described thus: qHTS assay to test for compound auto fluorescence at 535 nm (green) in HEK293 cells (AID 720680).
The nature of assay [9]: qHTS assay to test for compound auto fluorescence at 535 nm (green) in HEK293 cell free culture (AID 720682). Summed up: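 Measurement is a direct plate read of green fluorescence (485 nm in, 535 nm out) after compound addition to serum-supplemented DMEM lacking cells, with fluorescein used to express intensities.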
Assay [10] can be described thus: qHTS assay to test for compound auto fluorescence at 590 nm (red) in HEK293 cell free culture (AID 720683). Summed up: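 Tox21 10K library compounds were pinned into cell-free DMEM with 10% FBS and fluorescence was read at excitation 540 nm. Activity is expressed as Rose Bengal sodium equivalency.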
Assay [11] in a line: qHTS assay to test for compound auto fluorescence at 590 nm (red) in HepG2 cell free culture (AID 720684). Summed up: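 Measured in medium alone (MEM containing 10% FBS) following pintool addition of compound; emission at 590 nm with 540 nm excitation, referenced to Rose Bengal sodium.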
Assay [12] in a line: qHTS assay to test for compound auto fluorescence at 460 nm (blue) in HepG2 cell free culture (AID 720685). Summed up: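 Compound (23 nL) or DMSO pinned into cell-free MEM with 10% FBS; blue fluorescence read at 405/460 nm excitation/emission, expressed as auto-fluorescence equivalency to triamterene.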
A short description of assay [13]: qHTS assay to test for compound auto fluorescence at 460 nm (blue) in HepG2 cells (AID 720687). Summed up:
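Cells (2,000/well in MEM with 10% FBS) attached overnight at 37 C, then were exposed to compound or DMSO for 1 hr at 37 C, 5% CO2. Fluorescence read at Ex/Em 405/460 nm, expressed as triamterene-equivalent signal.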

The target of assay [14] is Glucocorticoid receptor (Homo sapiens) (UniProt P04150). As to the kind of experiment: qHTS assay to identify small molecule agonists of the glucocorticoid receptor (GR) signaling pathway (AID 720691; active = well fitted activation curve with a large enough effect in the signal ratio in the repeat runs, not every such curve was filed as active; the % refers to the signal ratio; note: potency is the fitted concentration of half-maximal effect). Summed up: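 Agonist mode in a HeLa line carrying a GRE-controlled beta-lactamase reporter. Compounds act for 18 h at 37 C before a 2 h room-temperature FRET substrate step and fluorescence reading.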
Glucocorticoid receptor (Homo sapiens), sequence (P04150 whole entry, looked up): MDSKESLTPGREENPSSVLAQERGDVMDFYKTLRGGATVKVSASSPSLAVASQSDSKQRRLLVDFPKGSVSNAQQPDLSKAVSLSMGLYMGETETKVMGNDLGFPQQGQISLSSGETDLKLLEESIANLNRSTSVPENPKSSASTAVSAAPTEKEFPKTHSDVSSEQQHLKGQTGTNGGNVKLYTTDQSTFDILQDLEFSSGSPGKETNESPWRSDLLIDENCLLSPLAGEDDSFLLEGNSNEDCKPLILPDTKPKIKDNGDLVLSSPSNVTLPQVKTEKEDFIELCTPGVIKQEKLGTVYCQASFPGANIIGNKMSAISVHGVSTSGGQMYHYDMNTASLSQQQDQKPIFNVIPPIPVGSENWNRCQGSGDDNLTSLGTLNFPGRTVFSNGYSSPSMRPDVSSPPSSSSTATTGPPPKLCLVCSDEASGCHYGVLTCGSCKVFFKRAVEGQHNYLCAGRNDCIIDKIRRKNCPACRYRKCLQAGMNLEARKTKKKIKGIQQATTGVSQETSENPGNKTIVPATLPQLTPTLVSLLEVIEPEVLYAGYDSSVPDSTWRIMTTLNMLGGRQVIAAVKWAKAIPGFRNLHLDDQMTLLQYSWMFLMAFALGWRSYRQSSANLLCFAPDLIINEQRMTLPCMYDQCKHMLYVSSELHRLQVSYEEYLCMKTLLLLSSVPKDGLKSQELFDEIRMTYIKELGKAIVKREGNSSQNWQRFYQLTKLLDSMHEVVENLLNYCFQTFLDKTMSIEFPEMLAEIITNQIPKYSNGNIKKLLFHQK

Assay [15] in a line: qHTS assay for small molecule disruptors of the mitochondrial membrane potential - cell viability (AID 720634; calls by dose curve;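 note: human HepG2 liver cancer cells; series mostly up to about 83 µM; nearly all actives have a fitted effect of over 20% in size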). Summed up:
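After overnight attachment at 37 C, HepG2 cells received compound or DMSO vehicle for 1 hr. Viability is then taken from ATP-driven luminescence following a 30 min room-temperature CellTiter-Glo step.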

Assay [16] in a line: qHTS assay for small molecule disruptors of the mitochondrial membrane potential (AID 720635). In a few lines:
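HepG2 cells (2,000/well) attached overnight at 37C, then took compound for 1 hr at 37C, 5% CO2. Mito-MPS dye was added for 30 min; fluorescence was read at 490/535 nm (monomers) and 540/590 nm (aggregates).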

A short description of assay [17]: qHTS assay to test for compound auto fluorescence at 460 nm (blue) in HEK293 cell free culture (AID 720681). In a few lines: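 Test compounds were pinned into cell-free culture medium (DMEM with 10% FBS) and fluorescence was read directly at Ex/Em 405/460 nm. Signals were expressed as fluorescence equivalents of triamterene, with DMSO vehicle as control.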
Assay [18] in a line: qHTS assay to test for compound auto fluorescence at 535 nm (green) in HepG2 cell free culture (AID 720686).
Assay [19] addresses Glucocorticoid receptor (Homo sapiens) (UniProt P04150). Nature of the assay: qHTS assay to identify small molecule antagonists of the glucocorticoid receptor (GR) signaling pathway (AID 720692; active = well fitted inhibition curve with a large enough effect in the signal ratio in the repeat runs, not every such curve was filed as active; the % refers to the signal ratio). Summed up:
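Cells plated, rested 4 h at 37 C/5% CO2; compounds in DMSO pin-transferred; dexamethasone added to 5 nM final; 18 h at 37 C; B/G FRET substrate added, 2 h room temperature; fluorescence measured.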
% is set by controls: 0 for no effect and ±100 for the full control effect.

`OC1OCCOC1O` (centres undefined): the call in assay [1], in assay [2], in assay [4], in [5], in assay [6] and in assay [7] was inactive. Besides, the call in [8], in assay [9], in assay [10], in [11], in assay [12] and in assay [13] was inactive. For the same molecule, the Potency entry in [3] and in assay [14] was “inactive” throughout.

As for `CC12CCC(C1)C(C)(C)C2O` (centres undefined), the molecule was called inactive in assay [1], in assay [2], in assay [15], in assay [5], in assay [6] and in [7]. The molecule was classed as inactive in [8], in assay [17], in assay [9], in [11], in [12] and in [18]. Besides, in [13], the result was inactive. Besides, the Potency result in assay [3] and in [16] was “inactive” each time.

For `CC1(C)O[C@H]2CC(=O)OC[C@]23[C@H]2CC[C@@]4(C)[C@H](c5ccoc5)OC(=O)[C@H]5O[C@]54[C@]2(C)C(=O)C[C@@H]13`, the molecule was classed as inactive in assay [1], in assay [2], in [15], in assay [4], in [5] and in assay [6]. In addition, the call in assay [7], in assay [8], in [17], in [9], in assay [11] and in assay [12] was inactive. Further, the call in assay [18] and in assay [13] was inactive. The Potency result in [3] and in assay [16] was “inactive” in each case. The Potency in assay [14] is 8.49 µM (active).

On to `C=C(C)[C@@H]1CC=C(C)C(=O)C1`, for which the result in assay [1], in assay [2], in assay [4], in assay [5], in assay [6] and in [7] was inactive. The outcome in assay [8], in assay [17], in assay [10], in assay [11], in [12] and in assay [18] was inactive. The call in assay [13] and in [19] was inactive. The Potency result in assay [3] and in assay [14] was “inactive” each time.

As to `CO/N=C(/C(=O)N[C@@H]1C(=O)N2C(C(=O)[O-])=C(C[n+]3ccn4ncccc43)CS[C@H]12)c1nsc(N)n1`, the result in assay [1], in assay [2], in assay [15], in assay [4], in [5] and in assay [6] was inactive. Moreover, the result in [7], in assay [8], in assay [17], in assay [9], in assay [11] and in assay [18] was inactive. Further, the call in assay [13] was inactive. In addition, the Potency entry in [3], in assay [16] and in assay [14] was “inactive” throughout.

Regarding `CO[Si](CCCn1c(=O)n(CCC[Si](OC)(OC)OC)c(=O)n(CCC[Si](OC)(OC)OC)c1=O)(OC)OC`, the molecule was classed as inactive in [1], in assay [2], in assay [15], in [5], in assay [6] and in [7]. In addition, the result in assay [8], in assay [17], in [9], in [10], in assay [11] and in assay [12] was inactive. For the same molecule, the outcome in [18] and in [13] was inactive. Also, the Potency entry in [3] and in assay [16] was “inactive” each time.

Take `Cc1c(NC(=O)c2cccnc2)c(=O)n(-c2ccccc2)n1C`: the molecule was classed as inactive in assay [1], in assay [2], in [15] and in [19]. Further, the Potency entry in [3] and in assay [16] was “inactive” in each case. Besides, the fluorescence, relative to Rose Bengal in [4] is 0.269% [at 18.6 µM]. For the same molecule, the fluorescence, % of fluorescein control is -0.0361% [at 18.6 µM] in [5] and -0.0688% [at 18.6 µM] in [18]. For the same molecule, in [6], the fluorescence, % of triamterene is -0.0133% [at 18.6 µM]. For the same molecule, the fluorescence, % of fluorescent control is 0.237% [at 18.6 µM] in [7], -0.0145% [at 18.6 µM] in assay [17], -0.0161% [at 18.6 µM] in assay [10] and 0.0214% [at 18.6 µM] in assay [13]. In addition, the fluorescence, % of fluorescein in [8] is -0.0295% [at 18.6 µM]. In assay [9], the activity change was 0.0113% [at 18.6 µM]. Also, the fluorescence, % of Rose Bengal in assay [11] was 0.102% [at 18.6 µM].

As for `CO[C@@]1(NC(=O)Cc2cccs2)C(=O)N2C(C(=O)O)=C(COC(N)=O)CS[C@@H]21`, the molecule was called inactive in [1], in assay [2], in assay [15], in assay [5], in assay [6] and in assay [7]. The outcome in assay [8], in [17], in assay [10], in assay [11] and in [13] was inactive. Moreover, the Potency result in [3] and in assay [16] was “inactive” in each case.
